Our source for the outcome and AC50 values is PubChem BioAssay (EPA / NIEHS).

Read-out in experiment [1]: Cellular tumor antigen p53 (Homo sapiens) (UniProt P04637)
Put plainly: LTEA_HepaRG_TP53: Life Technologies and Expression Analysis (LTEA) Assay for Tumor Protein P53 (TP53) using HepaRG (AID 2283537; active = hit-call score of the fitted dose curve at least 0.9, where 1 is the maximum; inactive = score below 0.9). The note with it: mRNA level, 48 h; actives raise or lower the signal. Put shortly: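 Differentiated HepaRG cells in serum-free induction medium exposed 48 h in duplicate to 8 half-log concentrations, top 100 uM, 0.5% DMSO. TP53 mRNA by TaqMan qRT-PCR (Fluidigm), normalized to ACTB, GAPDH, POLR2A; fitted bidirectionally versus DMSO.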

Read-out in experiment [2]: UDP glucuronosyltransferase (UGT1A1), UGT1A1 (gene 54658)
Briefly: LTEA_HepaRG_UGT1A1: Life Technologies and Expression Analysis (LTEA) Assay for UDP glucuronosyltransferase (UGT1A1) using HepaRG (AID 2283538; active = hit-call score of the fitted dose curve at least 0.9, where 1 is the maximum; inactive = score below 0.9). As to conditions: mRNA level, 48 h; actives raise or lower the signal. A digest of the protocol:
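Cells are plated, cultured 48 h, switched to serum-free induction medium, then dosed 48 h at eight concentrations (max 100 uM, 0.5% DMSO). RNA is isolated and UGT1A1 expression measured by qRT-PCR; changes versus DMSO are fitted in both directions.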

Read-out in experiment [3]: UDP glucuronosyltransferase (UGT1A6), UGT1A6 (gene 54578)
Briefly: LTEA_HepaRG_UGT1A6: Life Technologies and Expression Analysis (LTEA) Assay for UDP glucuronosyltransferase (UGT1A6) using HepaRG (AID 2283539; active = hit-call score of the fitted dose curve at least 0.9, where 1 is the maximum; inactive = score below 0.9). As to conditions: mRNA level, 48 h; actives raise or lower the signal. A digest of the protocol: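 Endpoint is UGT1A6 transcript induction or loss in a human liver cell line, quantified by TaqMan qRT-PCR 48 h after dosing. Concentrations ran from 100 uM downward in half-log steps in 0.5% DMSO; activity was fitted in both directions versus vehicle.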

Read-out in experiment [4]: X-box binding protein 1 (XBP1), XBP1 (gene 7494)
Briefly: LTEA_HepaRG_XBP1: Life Technologies and Expression Analysis (LTEA) Assay for X-box binding protein 1 (XBP1) using HepaRG (AID 2283540; active = hit-call score of the fitted dose curve at least 0.9, where 1 is the maximum; inactive = score below 0.9). The note with it: mRNA level, 48 h; actives raise or lower the signal. Put shortly: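 Human HepaRG monolayers receive test chemical for 48 h across an eight-point half-log series starting at 100 uM. XBP1 mRNA gain or loss is scored against DMSO by qRT-PCR.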

A short description of experiment [5]: ATG_XTT_Cytotoxicity: Cytotoxicity Assessment in the Attagene TRANS-FACTORIAL HepG2 Assay (AID 2283584). Put shortly:
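Transfect HepG2 with GAL4-UAS reporter units, dose compound, incubate 24 h, then measure viable cell number by XTT. Fit concentration response against DMSO baseline.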

A short description of experiment [6]: TOX21_p53_BLA_p2_viability: Viability Assessment in the Tox21 HCT-116 p53 Agonism Beta-lactamase Assay, Phase 2 (AID 2283591).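 Note: compound exposure lasted 16 h at 37 °C; actives lower the ATP signal meaning cytotoxicity.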 A digest of the protocol: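 Cytotoxicity readout: CellTiter-Glo ATP luminescence, 30 min at room temperature, after the beta-lactamase read. Cells were HCT116 exposed 16 h at 37C to compounds pin-transferred at 217-fold dilution from DMSO stocks.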

Experiment [7] addresses Cellular tumor antigen p53 (Homo sapiens) (UniProt P04637). Briefly: TOX21_p53_BLA_p2_ratio: Tox21 HCT-116 p53 Agonism Beta-lactamase Assay, Ratio, Phase 2 (AID 2283592). A digest of the protocol: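 Cleaved-to-uncleaved substrate ratio (460 vs 530 nm) measured in HCT116 cells with an inducible beta-lactamase reporter linked to p53 activity. Compounds incubated 16 h at 37C before 2 h room-temperature CCF4-AM loading.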

A short description of experiment [8]: TOX21_p53_BLA_p3_viability: Viability Assessment in the Tox21 HCT-116 p53 Agonism Beta-lactamase Assay, Phase 3 (AID 2283593).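 Note: cells exposed to compound for 16 h before reading.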 Put shortly:
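Cellular ATP was quantified by CellTiter-Glo luminescence, read after 30 min at room temperature. Beforehand, HCT116 cells (4000/well) received compound 5 h post-seeding, 217-fold diluted from DMSO, then incubated 16 h at 37C.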

Experiment [9] concerns the target Cellular tumor antigen p53 (Homo sapiens) (UniProt P04637). Put plainly: TOX21_p53_BLA_p3_ratio: Tox21 HCT-116 p53 Agonism Beta-lactamase Assay, Ratio, Phase 3 (AID 2283596). Put shortly:
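Cells were seeded at 4000/well, rested 5 h at 37C, then dosed with DMSO compound solutions (217-fold dilution) for 16 h. CCF4-AM substrate was loaded for 2 h at room temperature, and the 460/530 nm emission ratio was fitted for gain of signal versus DMSO.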

A short description of experiment [10]: LTEA_HepaRG_LDH_cytotoxicity: Cytotoxicity Assessment in the Life Technologies and Expression Analysis (LTEA) Assay (AID 2283563).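 For AC50: LDH activity released into spent culture medium as a marker of cell death.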 A digest of the protocol: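 Human HepaRG hepatic cells are treated with test chemicals for 48 h at up to 100 uM in 0.5% DMSO. Cytotoxicity is scored from medium LDH against the vehicle control.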

Several values for one entry are separate records, joined by “and”; a condition that tells them apart may be missing. Identical values can stand only once. Results filed as inconclusive are left out. Some structures have more than one record in an assay (separate samples or runs), and their calls can disagree. Activity calls are given as the source filed them. Rule for the calls, unless noted: active = hit-call score of the fitted dose curve at least 0.9, where 1 is the maximum; inconclusive = response in the unintended direction; inactive = score below 0.9.

Cellular tumor antigen p53 (Homo sapiens), sequence (P04637 whole entry, looked up): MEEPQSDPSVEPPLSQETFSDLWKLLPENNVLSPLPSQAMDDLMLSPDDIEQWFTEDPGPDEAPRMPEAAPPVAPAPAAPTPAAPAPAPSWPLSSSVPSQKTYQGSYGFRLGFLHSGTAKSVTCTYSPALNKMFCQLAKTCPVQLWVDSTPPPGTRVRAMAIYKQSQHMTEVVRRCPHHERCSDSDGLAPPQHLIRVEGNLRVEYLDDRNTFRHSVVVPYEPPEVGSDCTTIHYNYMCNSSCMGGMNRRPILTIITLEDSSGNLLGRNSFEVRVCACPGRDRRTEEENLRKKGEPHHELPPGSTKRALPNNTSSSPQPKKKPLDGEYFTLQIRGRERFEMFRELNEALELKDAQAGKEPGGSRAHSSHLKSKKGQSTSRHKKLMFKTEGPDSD

For `O=c1[nH]cc(F)c(=O)[nH]1`, the call in [1], in experiment [2], in [3], in experiment [4], in experiment [5] and in experiment [6] was inactive. The result in [8] was inactive. Further, the AC50 in [6] is 1.34 µM (active) and 1.39 µM (active); in experiment [7] it was 2.4 µM (active) and 1.97 µM (active) and 4.59 µM (active); in experiment [8], 882 nM (active) and 2.38 µM (active).
Regarding `CC1(C)NC(=O)NC1=O`, the molecule was called inactive in [1], in [2], in experiment [3], in experiment [4], in experiment [5] and in experiment [6]. Besides, the outcome in experiment [7], in experiment [8] and in experiment [9] was inactive.
Take `COCCOC[C@H](CC1(C(=O)NC2CCC(C(=O)O)CC2)CCCC1)C(=O)Oc1ccc2c(c1)CCC2` (stereo partly drawn): the molecule was called inactive in [1], in experiment [2], in experiment [3], in experiment [4], in experiment [10] and in experiment [6]. Besides, the result in experiment [7], in [8] and in experiment [9] was inactive.
With `CNC(=O)[C@H]1O[C@@H](n2cnc3c(NCc4cc(Cl)ccc4OCc4cc(C)no4)ncnc32)[C@H](O)[C@@H]1N`, the call in experiment [1], in experiment [2], in experiment [3], in experiment [4], in [10] and in [7] was inactive. Besides, in [8], the call was inactive.
For the molecule `Cc1cc(NC(=O)C(=O)O)cc(C)c1Oc1ccc(O)c2c1CCC2`, the outcome in [1], in experiment [2], in experiment [3], in experiment [4], in [10] and in [7] was inactive. In addition, in experiment [9], the outcome was inactive.
For the molecule `COc1ccc2c(c1)c(CC(=O)O)c(C)n2C(=O)c1ccc(Cl)cc1`, the molecule was called inactive in experiment [1], in experiment [2], in experiment [3], in experiment [4], in experiment [5] and in [6]. Moreover, the result in experiment [7] and in [8] was inactive.
Regarding `CN[C@H]1CC[C@@H](c2ccc(Cl)c(Cl)c2)c2ccc(S(N)(=O)=O)cc21`, the half-maximal activity concentration (AC50) in experiment [1] is 87.6 µM (active); in experiment [2] it was 37 µM (active); in experiment [3] it was 74.2 µM (active); in [10] it was 36.9 µM (active); in experiment [6], 78.4 µM (active); in experiment [7], 87 µM (active). The values for the half-maximal activity concentration (AC50) in experiment [8] and in experiment [9] were 71.7 µM (active) and 86.1 µM (active), respectively. Besides, the call in experiment [4] was inactive.
Consider `c1cc(-c2ccncc2)ccn1`, for which the result in experiment [1], in experiment [3], in experiment [4], in experiment [5], in [6] and in experiment [7] was inactive. Further, the molecule was called inactive in experiment [8] and in experiment [9]. Moreover, the concentration at half-maximal activity (AC50) in experiment [2] is 50 µM (active).
Consider `CCCCCCCC=O`, for which the result in experiment [1], in experiment [2], in experiment [3], in [4], in experiment [5] and in experiment [6] was inactive. The outcome in [7], in [8] and in [9] was inactive.
Consider `Cc1cc(=O)[nH]c(=S)[nH]1`, for which the result in [1], in [2], in experiment [3], in experiment [4], in experiment [10] and in [6] was inactive. For the same molecule, the result in experiment [7], in [8] and in experiment [9] was inactive.
Take `C[C@]12C=CC(=O)C=C1CC[C@@H]1[C@@H]2C(=O)C[C@@]2(C)[C@H]1CC[C@]2(O)C(=O)CO`: the call in experiment [1], in experiment [3], in [4], in experiment [5], in [6] and in experiment [7] was inactive. Besides, the molecule was called inactive in [8]. In addition, the concentration at half-maximal activity (AC50) in experiment [2] was 50 µM (active).
Take `CC=Cc1ccc(O)c(OC)c1`: the call in experiment [1], in experiment [2], in experiment [3], in [4], in experiment [5] and in [6] was inactive. The result in experiment [7] and in [9] was inactive.
For the molecule `Cc1c(C(=O)O)c(O)cc2c1C(=O)c1c(O)c([C@@H]3O[C@H](CO)[C@@H](O)[C@H](O)[C@H]3O)c(O)c(O)c1C2=O`, the molecule was classed as inactive in experiment [1], in experiment [2], in [3], in [4], in [5] and in [6]. The outcome in experiment [7] and in [8] was inactive.
Turning to `CCc1c(C(=O)NN2CCCCC2)nn(-c2ccc(Cl)cc2Cl)c1-c1ccc(Br)cc1`, the concentration at half-maximal activity (AC50) is 29.8 µM (active) in experiment [1]; 58.1 µM (active) in experiment [2]; 73.6 µM (active) in experiment [3]; 74.9 µM (active) in [4]; 5.6 µM (active) in experiment [6]; 9.14 µM (active) in experiment [8]. In addition, the outcome in [7] and in [9] was inactive.
With `CC(C)c1ccc(C(=O)N=C(N)N)cc1S(C)(=O)=O`, the half-maximal activity concentration (AC50) was 0.457 µM (active) in experiment [1], 10.2 µM (active) in experiment [2] and 0.288 µM (active) in [4]. Also, the molecule was called inactive in experiment [3], in experiment [7] and in experiment [8].
Turning to `CN1CCCC1=O`, the molecule was classed as inactive in [1], in experiment [2], in experiment [3], in [4], in experiment [5] and in experiment [7]. Further, in [8], the molecule was classed as inactive.
On to `CCCCCCOCCO`, for which the molecule was called inactive in experiment [1], in [2], in [3], in [4], in [6] and in experiment [7]. In addition, the outcome in [9] was inactive.
Regarding `CCOC(=O)C(C)(C)Oc1ccc(Cl)cc1`, the molecule was classed as inactive in [1], in experiment [3], in experiment [4], in experiment [6], in [7] and in [8]. Further, the AC50 in [2] is 15.8 µM (active).
Take `COc1ccc(C)cc1N`: the call in experiment [1], in experiment [2], in experiment [3], in experiment [4], in [5] and in [7] was inactive.
On to `CCCCCCCCCCCCCCCC`, for which the result in [1], in experiment [2], in experiment [3], in experiment [4], in [6] and in experiment [7] was inactive. The result in experiment [8] was inactive.

By AC50 is commonly meant the concentration at which the activity in the assay is half-maximal.
